What is called AC50 is the concentration giving half of the maximal activity seen.

“And” between values parts separate entries of the source, which are not always exact repeats. Identical values can stand only once. The whole screen tested about 16,000 compounds, of which about 5,700 (36%) were called active. Inconclusive results (about 24%) are left out. Some of the results follow. Values without a mark were called inactive. Calls come from the whole dose curve; as a rule, active = well fitted curve in the direction sought with a large enough effect; inconclusive = small, poorly fitted or top-dose-only effect, or effect the other way; inactive = no such curve, though single readings can be large or run the other way. Square brackets hold non-standard residues; d marks the D form. Peptide text beside a SMILES is read from it.

From PubChem BioAssay AID1851 (National Center for Advancing Translational Sciences (NCATS), 2009) come the findings set out here.
% is set by controls: 0 for no effect and ±100 for the full control effect.

The target of the test is Cytochrome P450 1A2 (Homo sapiens) (UniProt P05177). The test can be described thus: Cytochrome panel assay with activity outcomes. The conditions noted are these: recombinant CYP, pro-luciferin dealkylation, luminescence, p450-cyp1a2; series mostly up to 57.1 µM; activity, negative = inhibition: at the top concentration.
Sequence of Cytochrome P450 1A2 (Homo sapiens) (P05177 whole entry, looked up): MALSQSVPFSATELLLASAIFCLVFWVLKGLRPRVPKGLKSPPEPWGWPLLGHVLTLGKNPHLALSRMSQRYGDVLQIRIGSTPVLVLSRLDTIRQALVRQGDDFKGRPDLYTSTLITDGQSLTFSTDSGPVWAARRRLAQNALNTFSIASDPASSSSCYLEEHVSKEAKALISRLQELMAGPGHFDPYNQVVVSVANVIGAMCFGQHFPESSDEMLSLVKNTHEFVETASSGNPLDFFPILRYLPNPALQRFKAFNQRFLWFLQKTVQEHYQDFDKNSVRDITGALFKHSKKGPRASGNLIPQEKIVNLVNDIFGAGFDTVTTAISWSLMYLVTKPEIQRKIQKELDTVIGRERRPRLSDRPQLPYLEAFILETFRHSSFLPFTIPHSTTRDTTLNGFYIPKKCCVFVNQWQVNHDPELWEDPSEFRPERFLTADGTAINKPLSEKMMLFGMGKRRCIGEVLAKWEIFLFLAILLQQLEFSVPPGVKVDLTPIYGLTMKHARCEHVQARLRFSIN
Take `Cc1nn(-c2ccc(F)cc2)c(C)c1NS(=O)(=O)c1ccc2ccccc2c1`: the AC50 is 15.8 µM (active).

As to `CCOc1ccc(S(=O)(=O)NCc2ccc(F)cc2)c2cccnc12`, the “activity, negative = inhibition” value is -23%.

For the molecule `COc1ccc(NC(=O)C2CC(=O)NC3=C2C(=O)CC(C)(C)C3)cc1` (centres undefined), the “activity, negative = inhibition” value is -2.7%.

With `Nc1ncnc2c1ncn2[C@@H]1CCCO1`, the “activity, negative = inhibition” value was -6.04%.

Consider `CC(C)(C)COS(=O)OCC(C)(C)C`, for which the activity, negative = inhibition was -15.5% [at 11.4 µM].

Consider `CCOC(=O)CCN1C(=O)[C@H]2[C@@H]3[C@H](O)[C@H](O)CC(=O)[C@H]3CC[C@H]2C1=O`, for which the activity, negative = inhibition is -2.79% [at 11.4 µM] and -9.9% [at 11.4 µM].

Turning to `CCOC(=O)N1CCC(NC(=O)CCC(=O)N2CC(C)Oc3ccc(C)cc32)CC1` (centres undefined), the “activity, negative = inhibition” value is -20.3%.

As to `Cc1cccc(Oc2ncnc3onc(C)c23)c1C`, the AC50 was 17.8 µM (active).

As for `O=C(NCCCN1CCOCC1)c1cc(C(=O)C2CC2)c[nH]1`, the AC50 is 17.8 µM (active).

As for `COc1ccc(C(C(=O)NC2CCCC2)N(Cc2ccc(F)cc2)C(=O)c2ccn[nH]2)cc1OC` (centres undefined), the “activity, negative = inhibition” value is -9.89%.

For `CC(=O)NC1=NC(=O)C(C)S1` (centres undefined), the “activity, negative = inhibition” value was 1.33%.

`COCCN(C(=O)Nc1ccc(OC)cc1OC)C1CCN(C(C)=O)CC1`: the “activity, negative = inhibition” value is -16.2%.

For the molecule `c1ccc2c(c1)C(=Nc1ccc(N=C3c4ccccc4-c4ccccc43)cc1)c1ccccc1-2`, the “activity, negative = inhibition” value was -19.6% [at 2.29 µM].

As for `Cn1cc(C2=C(c3ccc(Cl)cc3Cl)C(=O)NC2=O)c2ccccc21`, the AC50 was 3.16 µM (active).

For `Fc1ccc(-c2cnc(-c3cccs3)o2)cc1`, the AC50 was 2.82 µM (active).

For the molecule `CC(C)(Oc1ccc(Cl)cc1)C(=O)Nc1cccnc1`, the AC50 was 2 µM (active).

Turning to `Cc1noc(C)c1-c1nc(Nc2ccncc2)c2ccccc2n1`, the AC50 is 0.1 µM (active).

Turning to `C[N+]1(CCCC[N+]2(C)CCCCCCC2)CCCCCCC1`, the activity, negative = inhibition is -10.4% [at 2.29 µM].

In the case of `N#CCSc1ncnc2c1cnn2CCO`, the AC50 was 15.8 µM (active).

For `COc1ccccc1C(=O)O/N=C1/CCCc2c1ccc(OC)c2[N+](=O)[O-]`, the AC50 was 0.447 µM (active).

For the molecule `O=C(O)c1cc2c(o1)CCC/C2=N\O`, the “activity, negative = inhibition” value was -4.91%.

For `COCCNc1ccnc(-c2c(C)noc2C)n1`, the AC50 is 2.51 µM (active).

For `Oc1cc2c(cc1O)[C@H](c1ccccc1)CNCC2`, the “activity, negative = inhibition” value was -4.19%.

Take `O=c1ccc(Oc2nc(N3CCOCC3)nc(N3CCOCC3)n2)n[nH]1`: the “activity, negative = inhibition” value was 6.81%.

For the molecule `Cc1ccc(-n2nc3ccc(NC(=O)c4ccc5c(c4)OCO5)cc3n2)cc1`, the “activity, negative = inhibition” value was -26.7%.

On to `Cc1ccc(C(=O)NNC(=O)CSc2nnc3c(n2)[nH]c2ccc(F)cc23)cc1`, for which the “activity, negative = inhibition” value is -20.5%.

Consider `NCCSC[C@H](N)C(=O)O`, for which the activity, negative = inhibition is -0.987% [at 11.4 µM].

As for `COc1ccccc1CNc1cc(-c2c(C)noc2C)ncn1`, the AC50 was 5.01 µM (active).

Consider `CCn1c(C)[n+](CCCS(=O)(=O)[O-])c2cc(Cl)c(Cl)cc21`, for which the “activity, negative = inhibition” value is -7.03%.

As for `COC(=O)c1ccc(NC(=S)N2CCN(Cc3cccc(C)c3)CC2)cc1`, the “activity, negative = inhibition” value was -18.6%.

In the case of `COCC(=O)N1CCC2(CC1)CN(C(=O)Nc1cccc(C#N)c1)C2`, the “activity, negative = inhibition” value is 2.75%.

`NOCC(=O)O`: the “activity, negative = inhibition” value is -5.6%.

For `O=C1CC(N2CCN(CCc3ccccn3)CC2)C(=O)N1c1ccc(Cl)cc1` (centres undefined), the “activity, negative = inhibition” value was -11.7%.

As to `CCCC(=O)Nc1cccc(Oc2nc(C)cc(C)c2C#N)c1`, the AC50 was 5.01 µM (active).

On to `CCc1nnc(NS(=O)(=O)c2ccc(N=Cc3c(C)[nH]n(-c4ccc(C)cc4)c3=O)cc2)s1`, for which the “activity, negative = inhibition” value was -14.8%.

Consider `Cn1cc(C(=O)OCC2CCN(CCNS(C)(=O)=O)CC2)c2ccccc21`, for which the half-maximal activity concentration (AC50) is 15.8 µM (active).

`Cc1cccc(C)c1OCC(O)CNC(C)(C)C` (centres undefined): the “activity, negative = inhibition” value was -6.86%.

With `COc1ccc(C(=O)Nc2ccc(F)cc2F)cc1OC`, the AC50 was 14.1 µM (active).

In the case of `COc1ccc2[nH]cc(CCNc3nc(-c4ccc(N(C)C)cc4)nc4ccccc34)c2c1`, the AC50 is 1.26 µM (active).

On to `COc1ccc(-n2c(=O)c(-c3cn(C)c4ccccc34)nc3cnc(OC)nc32)cc1`, for which the “activity, negative = inhibition” value was -22%.

For `COc1ccc2c(c1)Cc1cc(N=[N+]([O-])c3ccc4c(c3)Cc3cc(OC)ccc3-4)ccc1-2`, the AC50 was 1.58 µM (active).

Regarding `O=[N+]([O-])c1cc(F)c(N2CCOCC2)cc1N1CCCCC1`, the AC50 was 1.26 µM (active).

For the molecule `O=C(C1CCN(S(=O)(=O)N2CCOCC2)CC1)N1CCN(c2ccccc2)CC1`, the “activity, negative = inhibition” value is -17.5%.

For the molecule `N=C(N)SCCc1ccncc1`, the “activity, negative = inhibition” value was -17.8% [at 2.29 µM].

For the molecule `FC(F)(F)c1ccccc1-c1nccc(NCc2cccs2)n1`, the AC50 was 1.26 µM (active).

Regarding `CC(=O)N[C@H](c1ccccc1)[C@@]1(C)C[C@@H]1[C@@H](C)C(=O)Nc1ccc2ccccc2c1`, the AC50 was 15.8 µM (active).

As to `CCc1ccccc1NC(=S)NCc1ccc2c(c1)OCO2`, the AC50 is 5.62 µM (active).

Regarding `NCC(=O)N[C@H](CO)C(=O)O` (H-Gly-[dS]-OH), the activity, negative = inhibition was -8.79% [at 11.4 µM].

Turning to `Cc1ccc(Oc2nn[nH]n2)cc1`, the “activity, negative = inhibition” value is -8.17%.
